# Laboratory results published in PubChem BioAssay (NCI).
# The panel holds about 83,000 compounds, 20% with a hit somewhere; the sample as a whole holds those more often.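 Activity criterion: percent growth below 10, measured after cells in 96-well plates were exposed to a single compound concentration for 48 hours.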 Values without a mark were called inactive. Active and inactive are the calls of the source.
# Tested on: SNB-19 CNS
# Test: NCI-60 one-dose screen, 48 h (100 = growth as untreated, 0 = no growth, -100 = all killed)
# Conditions: 10 µM unless noted
# Method: Growth inhibition of the SNB-19 human tumor cell line is measured as a screen for anti-cancer activity. Cells are grown in 96 well plates and exposed to the test compound for 48 hours. Compounds are tested at a single concentration, which is 10^-5 M for most compounds. The reported endpoint is percent growth (GI% or GIPRCNT), where numbers from 0 - 100% represent growth inhibition, and numbers from -100% - 0 represent cell death. For example, a value of 40 represents 60% growth inhibition. A value of 0 means no net growth occurred over the course of the experiment. A value of -40 indicates 40% of cells at the beginning of the experiment died by the end of the experiment. A value of -100 means all cells are dead at the end of the experiment.
# NCI-60 Human Tumor Cell Lines Screen was performed using the standard one-dose NCI protocol, which is described in more detail at https://dtp.cancer.gov/discovery_development/nci-60/default.htm.
# Compounds with GIPRCNT values below 10 were considered active. Activity score was based on GIPRCNT using the following formula: […]
# Score is 0 for GIPRCNT values of 100 or above, 50 for GIPRCNT values of 0, and 100 for GIPRCNT values of -100.
row,SMILES,growth
1,COc1cc(-c2cc(-c3nc4ccc(F)cc4[nH]3)[nH]n2)cc(OC)c1OC,70.8%
2,CN(C)CCCCC(C(=O)CBr)(c1ccccc1)c1ccccc1,82.6%
3,O=C1CCN2C(=O)Nc3ccccc3C2C1 (stereo not given),92%
4,O=c1[nH]ncc(Br)c1Br,72.4%
5,O=c1c(CNc2ccc(S(=O)(=O)Nc3nccs3)cc2)coc2ccccc12,95.4%
6,CN1CCN(c2nc(-c3csc(-c4cccs4)n3)cc3ccccc23)CC1,66.1%
7,C=C(C)[C@@H]1CC[C@]2(CN)CC[C@]3(C)[C@H](CC[C@@H]4[C@@]5(C)CCC(=O)NC(C)(C)[C@@H]5CC[C@]43C)[C@@H]12,78.4%
8,COc1ccc(NC(=S)N/N=C/c2ccccc2SSCCC(=O)OC[C@H]2O[C@H](O)[C@H](O)[C@@H](O)[C@@H]2O)cc1,72.2%
9,C[C@H]1[C@H]2C3=CC[C@@H]4[C@@]5(C)C/C(=C/c6ccco6)C(=O)C(C)(C)[C@@H]5CC[C@@]4(C)[C@]3(C)CC[C@@]2(C(=O)N2CCOCC2)CC[C@@H]1C,71.3%
10,c1ccc(-c2nc(Nc3ccc(-c4nc5ccccc5[nH]4)cc3)nc(N3CCOCC3)n2)cc1,-18.6% (active)
11,COc1cc2ncnc(Nc3ccc(OCc4cccc(F)c4)c(Cl)c3)c2cc1NC(=O)C1CCCC1,83.3%
12,C/C(=N\Nc1cc(C)c2cc(C)ccc2n1)c1ccccn1,20.6%
13,CC(=O)OC[C@]12CC[C@@H](/C(C)=N/O)[C@@H]1[C@H]1CC[C@@H]3[C@@]4(C)CCCNC(C)(C)[C@@H]4CC[C@@]3(C)[C@]1(C)CC2,83.1%
14,CCN1CCN(C(=O)[C@]23CCC(C)(C)C[C@H]2C2=CC[C@@H]4[C@@]5(C)CC/C(=N/O)C(C)(C)[C@@H]5CC[C@@]4(C)[C@]2(C)CC3)CC1,70.4%
15,COC(=O)CCCCCn1c2ccccc2c2c3c(c4c5ccccc5[nH]c4c21)C(=O)N(O)C3=O,29.9%
16,Cn1cc(-c2csc(-c3cn(C(=O)OC(C)(C)C)c4ccccc34)n2)c2cccnc21,83.3%
17,CC(C)=CCC/C(C)=C/CC/C(C)=C/CSC[C@H](NC(=O)CCCCCN1CCN(C)CC1)C(=O)NC1CCCCCC1,81%
18,Clc1ccccc1-c1nc(Nc2nc3ccccc3s2)nc(C(Cl)(Cl)Cl)n1,43.5%
19,O=C(c1ccccc1)C(CN1CCOCC1)c1ccccc1 (stereo not given),78.3%
20,Cc1cccc2c1NC(=O)[C@@]21[C@H](C(=O)c2ccccc2)[C@]2(C(=O)Nc3ccccc32)[C@H]2CCCN21,-5.94% [100 µM] (active)

row,SMILES,growth
1,C/C(=N\Nc1ccc2ccccc2n1)c1ccccn1,23.8%
2,O=S(=O)(NCCNc1cc(-c2cn(-c3ccccc3)nc2-c2cccc(O)c2)ccn1)c1cccc(F)c1,51.5%
3,CN(C)c1cccc2[nH]c(-c3[nH]ncc3Nc3ccnc(N)n3)nc12,-3.76% (active)
4,Cc1ccc(/C=C(\C#N)c2cc3ccccc3n2C)cc1,29.3%
5,COc1cccc(-c2nn(-c3ccccc3)cc2-c2ccnc(NCCCNS(=O)(=O)c3ccccc3)c2)c1,47.9%
6,CC(C)(C)c1cc(-n2c(-c3ccc(Cl)cc3)nc3cc(C(=O)Nc4ccc(Cl)cc4)ccc32)n[nH]1,60.2%
7,Nc1ccc(Br)cn1,107%
8,O=[N+]([O-])c1ccc(/C=N\Nc2ccccc2)cc1,104%
9,N#C/C(=C\c1ccc(-c2ccc(F)cc2)o1)c1nc(-c2ccco2)cs1,101%
10,COC(=O)C(N)CSC(c1ccccc1)(c1ccccc1)c1ccccc1 (stereo not given),63.7%
11,COc1ccc(C2(Cl)c3ccccc3N(c3ccccc3)c3ccccc32)cc1,6.63% (active)
12,C[Si](C)(C)Cc1ccccc1,116%
13,Cc1csc(Nc2nc(-c3ccc(Cl)cc3)nc(C(Cl)(Cl)Cl)n2)n1,72.9%
14,CCCCCCCCNc1cccc2c1C(=O)c1ccccc1C2=O,96.4%
15,CC(Cc1ccco1)C(=O)NC(N)=O (stereo not given),105%
16,COc1cccc(-c2nn(-c3ccccc3)cc2-c2ccnc(NCCCO)c2)c1,36.3%
17,CN1CCN(c2ccc3nc(-c4[nH]ncc4Nc4ncnc5c4OCCCN5)[nH]c3c2)CC1,-46% (active)
18,NCCn1cc(-c2nc(-c3c[nH]c4ncccc34)cs2)c2cc(F)ccc21,86.1%
19,COC(=O)C(Cc1ccccc1)n1cc(COc2nc(Cl)nc(Nc3ccc(Cl)cc3)n2)nn1 (stereo not given),98.2%
20,CCCCN1CCCCn2c1nc1c2c(=O)n(C)c(=O)n1C,104%
